# Bioassay records deposited in PubChem by National Center for Advancing Translational Sciences (NCATS).
# ALDH1A1 inh: qHTS Assay for Inhibitors of Aldehyde Dehydrogenase 1 (ALDH1A1). Purified ALDH1A1, NADH fluorescence, propionaldehyde substrate. Potency, µM (highest dose often 75.3 µM), for inactives: at the top dose activity, negative = inhibition, usual class: inhibitors. actives 7.3% (n = 220,000); active = well fitted inhibition curve with a large enough effect, not every such curve was filed as active; inconclusive = small, poorly fitted or top-dose-only effect, or another doubt; inactive = no such curve, though single readings can be large or run the other way;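 also: potency is read from the fitted curve at half-maximal effect; plate controls were no enzyme wells and a reference inhibitor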
# NPSR antag: qHTS Assay for Antagonists of the Neuropeptide S Receptor: cAMP Signal Transduction; Q6W5P4; CHO-NPSR cells, cAMP TR-FRET, antagonist mode; Potency, µM (series often up to 38.3 µM), without a hit: at the top dose activity change, negative = inhibition, hits mostly inhibitors; actives 1% (n = 220,000); AID 1461, 2008; also: potency is read from the fitted curve at half-maximal effect; nearly all actives have a fitted effect of over 50% in size
# IMPase Li cell: qHTS Assay for Identifying the Cell-Membrane Permeable IMPase Inhibitors: Potentiation with Lithium | CHO-M1 cells, IP1 TR-FRET (IP-One), carbachol + lithium | Potency, µM (titrated, usually from 59.4 µM), for inactives: at the highest dose activity, negative = IMPase inhibition, actives largely listed as inhibitors | actives 0.35% (n = 210,000) | AID 1457, 2008;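 also: IP1 builds up when IMPase is blocked and the TR-FRET signal falls; potency is read from the fitted curve at half-maximal effect; plate controls were basal vehicle for no effect and high inhibitor control for full effect; nearly all actives have a fitted effect of over 50% in size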
#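 CHO cells stably expressing M1 receptor (2000/well) were cultured 16–30 h, then exposed to compounds with a small lithium addition for 30 min at 37C. IP1 was measured by TR-FRET competition; AC50 from Hill fits.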
# IMPase inh: qHTS Assay for Identifying the Cell-Membrane Permeable IMPase Inhibitors | Inositol monophosphatase 1 (Rattus norvegicus), P97697 | CHO-M1 cells, IP1 accumulation, HTRF TR-FRET ratio | inhibition (IP1 accumulation), % at 46.1 µM | 120,000 tested, under 10 active | AID 901, 2007; active = well fitted curve in the direction sought with a large enough effect in the signal ratio, not every such curve was filed as active; inconclusive = small, poorly fitted or top-dose-only effect, or a change in a side signal; inactive = no such curve, though single readings can be large or run the other way; the % refers to the signal ratio;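 also: cells stimulated with carbachol in lithium chloride buffer; plate controls were DMSO basal wells for no effect and reference inhibitor wells for full effect; higher means more IMPase inhibition seen as more IP1 and lower FRET ratio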
# Target sequence (P97697 whole entry, looked up): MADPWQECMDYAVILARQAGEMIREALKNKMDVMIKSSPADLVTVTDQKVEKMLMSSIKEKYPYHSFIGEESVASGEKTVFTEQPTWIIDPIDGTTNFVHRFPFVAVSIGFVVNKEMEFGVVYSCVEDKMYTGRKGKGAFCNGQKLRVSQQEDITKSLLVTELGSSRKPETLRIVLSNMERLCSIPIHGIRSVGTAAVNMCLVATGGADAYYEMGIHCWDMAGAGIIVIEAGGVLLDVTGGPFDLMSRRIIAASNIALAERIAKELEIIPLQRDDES
#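 The IP-One HTRF competitive assay in carbachol-stimulated CHO-M1 cells quantifies cellular IP1. Compounds spanned up to 46 uM final, and activity is expressed as AC50 from concentration-response fits of the ratio and donor data.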
# HPGD inh: qHTS Assay for Inhibitors of HPGD (15-Hydroxyprostaglandin Dehydrogenase); 15-hydroxyprostaglandin dehydrogenase [NAD(+)] (Homo sapiens), P15428; purified HPGD, NADH fluorescence kinetic, PGE2 substrate; Potency, µM, without a hit: at the top dose activity change, negative = inhibition, usual class: inhibitors; actives 4.3% (n = 150,000); AID 894, 2007; active = well fitted inhibition curve with a large enough effect, not every such curve was filed as active; inconclusive = small, poorly fitted or top-dose-only effect, or another doubt; inactive = no such curve, though single readings can be large or run the other way; also: potency is read from the fitted curve at half-maximal effect
# Target sequence (P15428 whole entry, looked up): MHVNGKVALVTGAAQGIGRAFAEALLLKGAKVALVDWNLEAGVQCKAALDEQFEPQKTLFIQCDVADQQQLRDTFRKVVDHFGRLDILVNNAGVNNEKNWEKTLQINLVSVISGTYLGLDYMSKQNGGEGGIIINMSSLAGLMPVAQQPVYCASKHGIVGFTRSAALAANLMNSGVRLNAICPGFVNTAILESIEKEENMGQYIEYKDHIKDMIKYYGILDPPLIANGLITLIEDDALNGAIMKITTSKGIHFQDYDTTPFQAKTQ
#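 NADH formation kinetics: reaction with 30 uM PGE2 and 1 mM NAD+ (final), 20 nM enzyme, Tris-HCl pH 8 with Tween 20, after 15 min compound preincubation at room temperature. Fluorescence change, last versus first of five reads.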
# PNC assembly inh: High Content Assay for Compounds that inhibit the Assembly of the Perinucleolar Compartment; PC3M PTB-GFP, PNC prevalence imaging, 16 h; active compounds read low; activity change (PNC), negative = inhibition, % at 10 µM; actives 3.1% (n = 140,000); AID 2417, 2010;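 active = readout at or below -70, meaning at least 70% loss of cells showing the perinucleolar compartment, a nuclear body marking cancer cells; inconclusive = readout between -30 and a set limit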;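 also: plate controls were DMSO wells for no effect and camptothecin positive control wells for full effect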
#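 PC3M cells stably expressing PTB-GFP, 750–1000 cells/well, treated 16 h at 37 °C with compound (23 nl of library stock), in duplicate. After paraformaldehyde fixation and Hoechst stain, imaged at 20x; PNC prevalence scored by image analysis.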
# * = called active by the depositor; ? = inconclusive; / = no result shown; [ ] = remark or other dose. Rows were chosen to be rich in hits. Some 11% of all compounds tested hit in one or more screens of this group. Unless noted, calls follow the shape of the dose curve; as a rule, active = well fitted curve in the direction sought with a large enough effect; inconclusive = small, poorly fitted or top-dose-only effect, or another doubt; inactive = no such curve, though single readings can be large; an effect the other way counts as inactive or inconclusive. Unless noted, % is scaled to controls: 0 for no effect and ±100 for the full control effect.
SMILES,ALDH1A1 inh,NPSR antag,IMPase Li cell,IMPase inh,HPGD inh,PNC assembly inh
O=C(CCCOc1ccccc1)Nc1nc2ccccc2[nH]1,8%,-2%,-12%,/,/,/
O=C(CC1CCCCC1)NC1CCCC1,10%,0%[46.1 µM],7%[38.3 µM],8,18µM*,36
S=c1[nH]nc(-c2cccnc2)n1/N=C/c1ccccc1,/,-21%,/,/,/,/
COc1ccccc1NC(=O)c1cc2ccccc2o/c1=N\O,?,-18%[46.1 µM],-6%[38.3 µM],-4,22µM*,3
COc1ccc(-c2cc(C(=O)NN)[nH]n2)cc1OC,1%,10%,10%,/,/,/
CC1CCCN(C(=O)CCc2ccccc2)C1 (centres undefined),-13%,6%,0%,/,4.5µM*,-97*
Cc1ccc(S(=O)(=O)NCC(=O)N(CCc2ccccc2)CC(=O)NCc2ccco2)cc1,28µM*,4%[7.67 µM],-2%[38.3 µM],6,-6%,-16
CCCCCOCC1CC(C/C(C)=N/Nc2nc(-c3ccccc3)cs2)C(=O)O1 (centres undefined),25µM*,-9%[46.1 µM],1%[38.3 µM],-6,-6%,36
CCOC(=O)/C(C#N)=C/c1cc(C)n(-c2ccc(C)cc2)c1C,11µM*,?,16%[38.3 µM],18,-14%,-10
O=C(O)CCCN1C(=O)/C(=C\c2ccc(-c3nc4ccccc4s3)o2)SC1=S,/,44%,/,/,/,/
COc1ccc(N=c2oc3c(OC)cccc3cc2C(=O)NCc2ccco2)cc1OC,0.35µM*,-9%[46.1 µM],26%[38.3 µM],2,-15%,15
CCCC(c1nnnn1Cc1ccco1)N1CCC(C(N)=O)CC1 (centres undefined),3.5µM*,6%[46.1 µM],10%[38.3 µM],12,3%,-26
Cc1nc2ccc(NC(=O)c3ccco3)cc2nc1C,?,10%,3%,/,/,/
COc1ccc(OC)c(C2=NOC(C(=O)Nc3cccc(C(C)=O)c3)C2)c1 (centres undefined),-9%,-15%[46.1 µM],8%[38.3 µM],-1,-17%,10
Cc1sc2nc(SCC(=O)NCc3ccco3)[nH]c(=O)c2c1C,-6%,23%[46.1 µM],7%[38.3 µM],10,7.9µM*,13
O=C(C1CC1)N(Cc1ccco1)c1nc(-c2ccccc2)cs1,6.3µM*,-20%[46.1 µM],15%[38.3 µM],12,-25%,35
COc1ccc(/C=N/N=C2/NC(=O)C(CC(=O)O)S2)cc1OS(=O)(=O)c1ccccc1 (centres undefined),?,6%,1%,/,/,/
CCCCC(=O)N1CCCC(C)C1 (centres undefined),-6%,-16%,/,/,/,/
CCOc1cc(/C=C2/C(=O)N(c3ccccc3)N=C2C)ccc1OC(=O)c1ccco1,?,-15%[46.1 µM],12%[38.3 µM],12,8.9µM*,-22
CCOC(=O)c1c(N)sc(C(=O)N2CCCCC2)c1C,?,2%[46.1 µM],0%,-4,8.9µM*,31
CCC(C)N=C1Sc2nc3ccc(C)cc3cc2CN1CCOC (centres undefined),14µM*,-17%,23%,/,/,/
N#Cc1cn(-c2ccccc2)nc1-c1ccccc1,0%,4%[46.1 µM],5%[38.3 µM],2,-14%,26
Fc1ccc(N/N=C2/CCSc3sccc32)c(F)c1,19µM*,-21%,/,/,/,/
COc1cc(C(=S)N2CCOCC2)cc(OC)c1OC(=O)Cc1ccc(F)cc1,28µM*,2%,-1%,/,16µM*,-5
